Test results as given in the supplement of paper PMC6718421.
± gives the uncertainty stated by the source.

System: Caenorhabditis elegans N2 (wild type)
Experiment: animals with crystals or spheres in anterior pharynx; higher = more object (crystal/sphere) accumulation
Details: 30 µM; 48 h; genotype: wild type N2; stage: L1 start
Procedure: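 Synchronized wild-type (N2) C. elegans L1 larvae (50 per well) were incubated in liquid NGM with E. coli HB101 and 30 uM of each wactive for 48 h. Live worms were scored by DIC and polarized-light microscopy for birefringent crystals or non-birefringent spheres in the anterior pharynx. At least 3 biological replicates were run with at least 20 worms each; the value is the mean % of animals carrying objects.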

Compound | animals
Brc1ccc(-c2nnc(-c3ccccc3)o2)cc1 [wact-425] | 34.5 ± 9.2%
Ic1cccc(-c2nnc(-c3ccccc3)o2)c1 [wact-51] | 51.5 ± 14%
CCCc1nc(-c2ccc(-c3ccc(F)cc3)cc2)no1 [wact-390] | 88.33 ± 0.88%
O=C(c1ccc(Br)cc1)N1CCN(c2ccc([N+](=O)[O-])cc2)CC1 [wact-381] | 99.5 ± 0.5%
Fc1ccc(-c2cn3ccsc3n2)cc1 [wact-433] | 0%
COc1ccc(C=Cc2ccccn2)cc1 [wact-622] | 0%
c1ccc(CSc2nnc(-c3ccccc3)o2)cc1 [wact-38] | 95.5 ± 3%
c1ccc(-c2noc(-c3cccs3)n2)cc1 [wact-7] | 0%
O=[N+]([O-])c1ccc(-n2ccc3ccccc32)cc1 [wact-213] | 40.3 ± 22%
O=C(NCCCCc1ccccc1)c1ccccc1F [wact-400] | 0%
Clc1ccc(-c2cn3ccsc3n2)cc1 [wact-1] | 0%
O=[N+]([O-])c1ccc(N2CCN(CC3CCCCC3)CC2)cc1 [wact-45] | 0%
CCC1CCC(N2CCN(c3ccc([N+](=O)[O-])cc3)CC2)CC1 (stereo not drawn) [wact-6] | 3.24 ± 3%
O=C(Nc1ccc(-c2nc3ccccc3s2)cc1)c1ccccc1F [wact-415] | 100%
O=[N+]([O-])c1ccc(CSc2ccc(Cl)cc2)cc1 [wact-3] | 52.6 ± 13%
c1csc(-c2cnc3ccccc3n2)c1 [wact-21] | 0%
O=[N+]([O-])c1ccc(N2CCN(CC3CC4C=CC3C4)CC2)cc1 (stereo not drawn) [wact-46] | 0%
c1ccc2nc(-c3nc4ccccc4o3)ccc2c1 [wact-40] | 12.5 ± 2.8%
O=C(Nc1ccc(I)cc1)c1ccco1 [wact-27] | 10 ± 8.3%
CCOc1ccc(-c2cnc3ccccc3n2)cc1 [wact-24] | 69.5 ± 6.4%
O=C1CC(N2CCN(c3ccc([N+](=O)[O-])cc3)CC2)C(=O)N1c1ccccc1F (stereo not drawn) [wact-56] | 0%
O=C(Nc1cccc(Cl)c1)N1CCN(c2ccc([N+](=O)[O-])cc2)CC1 [wact-31] | 0%
O=[N+]([O-])c1ccc(N2CCN(CC3CC=CCC3)CC2)cc1 (stereo not drawn) [wact-47] | 0%
CCSc1nnc(-c2ccc(Cl)cc2Cl)o1 [wact-4] | 0%
Cc1ccc(-c2cnc(-c3ccncc3)o2)cc1 [wact-23] | 0%
Cc1ccccc1C(=O)NCCc1ccccc1 [wact-406] | 0%
COc1ccccc1CNC(=O)c1ccccc1I [wact-402] | 0%
C=CCSc1nnc(-c2ccc(Cl)cc2Cl)o1 [wact-5] | 0%
